Data from PubChem BioAssay (NCATS).
Inconclusive results are not listed. A call without a number means that no potency is given here. The source made the active and inactive calls. Calls follow the shape of the dose curve; as a rule, active = well fitted inhibition curve with a large enough effect; inconclusive = small, poorly fitted or top-dose-only effect; inactive = flat fitted curve, though single readings scatter.

How the values were obtained:
Assay in all cases: qHTS profiling for inhibitors of Plasmodium falciparum proliferation (AID 504749); also: nearly all actives have a fitted effect of over 60% in size
Conditions in all cases: P. falciparum in erythrocytes, SYBR Green DNA, 72 h; series mostly up to 28.7 µM
CP269 = test system: CP269
Method in brief: (§1)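 Parasite proliferation within erythrocytes, 72 h exposure. Endpoint: SYBR Green I fluorescence after overnight lysis at room temperature. Controls: 0.29 uM artemisinin, DMSO.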

CP286 = test system: CP286
Method in brief: as §1

CP291 = test system: CP291
Method in brief: as §1

CP297 = test system: CP297
Method in brief: as §1

CP305 = test system: CP305
Method in brief: as §1

CP315 = test system: CP315
Method in brief: as §1

CP325 = test system: CP325
Method in brief: as §1

CP329 = test system: CP329
Method in brief: as §1

CP335 = test system: CP335
Method in brief: as §1

DFO2036 = test system: DFO2036
Method in brief: as §1

DIV14 = test system: DIV14
Method in brief: as §1

DIV17 = test system: DIV17
Method in brief: as §1

DIV30 = test system: DIV30
Method in brief: as §1

Dd2 = test system: Dd2
Method in brief: as §1

ECU = test system: ECU
Method in brief: as §1

FAB9 = test system: FAB9
Method in brief: as §1

GB4 = test system: GB4
Method in brief: as §1

HB3 = test system: HB3
Method in brief: as §1

ICS = test system: ICS
Method in brief: as §1

JCK = test system: JCK
Method in brief: as §1
Potency is read from the fitted curve at half-maximal effect.

With `NC(=O)c1cnccn1` the Potency (CP269) was “inactive”, the Potency (CP286) was “inactive” and the Potency (CP291) was “inactive”. For the same compound, the Potency (CP297) was “inactive”, the Potency (CP305) was “inactive” and the Potency (CP315) was “inactive”. For the same compound, the Potency (CP325) was “inactive”, the outcome (CP329) was “inactive” and the Potency (CP335) was “inactive”. The Potency (DFO2036) was “inactive”, the Potency (DIV14) was “inactive” and the Potency (DIV17) was “inactive”. For the same compound, the Potency (DIV30) was “inactive”, the Potency (Dd2) was “inactive” and the Potency (ECU) was “inactive”. For the same compound, the Potency (FAB9) was “inactive”, the Potency (GB4) was “inactive” and the Potency (HB3) was “inactive”. For the same compound, the Potency (ICS) was “inactive” and the Potency (JCK) was “inactive”.
In the case of `Cc1cn[nH]c1`, the Potency (CP269) is reported as “inactive”, the Potency (CP286) is reported as “inactive” and the Potency (CP291) is reported as “inactive”. For the same compound, the Potency (CP297) was “inactive”, the Potency (CP305) was “inactive” and the Potency (CP315) was “inactive”. The Potency (CP325) was “inactive”, the outcome (CP329) was “inactive” and the Potency (CP335) was “inactive”. For the same compound, the Potency (DFO2036) was “inactive”, the Potency (DIV14) was “inactive” and the Potency (DIV17) was “inactive”. For the same compound, the Potency (DIV30) was “inactive”, the Potency (Dd2) was “inactive” and the Potency (ECU) was “inactive”. For the same compound, the Potency (FAB9) was “inactive”, the Potency (GB4) was “inactive” and the Potency (HB3) was “inactive”. For the same compound, the Potency (ICS) was “inactive” and the Potency (JCK) was “inactive”.
`NS(=O)(=O)c1cc2c(cc1Cl)NC=NS2(=O)=O` was tested, and the Potency (CP269) was “inactive”, the Potency (CP286) was “inactive” and the Potency (CP291) was “inactive”. For the same compound, the Potency (CP297) was “inactive”, the Potency (CP305) was “inactive” and the Potency (CP315) was “inactive”. The Potency (CP325) was “inactive”, the outcome (CP329) was “inactive” and the Potency (CP335) was “inactive”. For the same compound, the Potency (DFO2036) was “inactive”, the Potency (DIV14) was “inactive” and the Potency (DIV17) was “inactive”. The Potency (DIV30) was “inactive”, the Potency (Dd2) was “inactive” and the Potency (ECU) was “inactive”. For the same compound, the Potency (FAB9) was “inactive”, the Potency (GB4) was “inactive” and the Potency (HB3) was “inactive”. The Potency (ICS) was “inactive” and the Potency (JCK) was “inactive”.
For `Nc1ccc(S(=O)(=O)Nc2ccnn2-c2ccccc2)cc1`, the Potency (CP269) was “inactive”, the Potency (CP286) was “inactive” and the Potency (CP291) was “inactive”. The Potency (CP297) was “inactive”, the Potency (CP305) was “inactive” and the Potency (CP315) was “inactive”. The Potency (CP325) was “inactive”, the outcome (CP329) was “inactive” and the Potency (CP335) was “inactive”. For the same compound, the Potency (DFO2036) was “inactive”, the Potency (DIV14) was “inactive” and the Potency (DIV17) was “inactive”. For the same compound, the Potency (DIV30) was “inactive”, the Potency (Dd2) was “inactive” and the Potency (ECU) was “inactive”. The Potency (FAB9) was “inactive”, the Potency (GB4) was “inactive” and the Potency (HB3) was “inactive”. The Potency (ICS) was “inactive” and the Potency (JCK) was “inactive”.
With `CC(=O)Oc1ccccc1C(=O)O` the Potency (CP269) was “inactive”, the Potency (CP286) was “inactive” and the Potency (CP291) was “inactive”. The Potency (CP297) was “inactive”, the Potency (CP305) was “inactive” and the Potency (CP315) was “inactive”. The Potency (CP325) was “inactive”, the outcome (CP329) was “inactive” and the Potency (CP335) was “inactive”. The Potency (DFO2036) was “inactive”, the Potency (DIV14) was “inactive” and the Potency (DIV17) was “inactive”. The Potency (DIV30) was “inactive”, the Potency (Dd2) was “inactive” and the Potency (ECU) was “inactive”. The Potency (FAB9) was “inactive”, the Potency (GB4) was “inactive” and the Potency (HB3) was “inactive”. The Potency (ICS) was “inactive” and the Potency (JCK) was “inactive”.
With `CC(C)NCC(O)COc1ccc(COCCOC(C)C)cc1` (configuration not stated) the Potency (CP269) was “inactive”, the Potency (CP286) was “inactive” and the Potency (CP291) was “inactive”. For the same compound, the Potency (CP297) was “inactive”, the Potency (CP305) was “inactive” and the Potency (CP315) was “inactive”. The Potency (CP325) was “inactive”, the outcome (CP329) was “inactive” and the Potency (CP335) was “inactive”. For the same compound, the Potency (DFO2036) was “inactive”, the Potency (DIV14) was “inactive” and the Potency (DIV17) was “inactive”. For the same compound, the Potency (DIV30) was “inactive”, the Potency (Dd2) was “inactive” and the Potency (ECU) was “inactive”. The Potency (FAB9) was “inactive”, the Potency (GB4) was “inactive” and the Potency (HB3) was “inactive”. For the same compound, the Potency (ICS) was “inactive” and the Potency (JCK) was “inactive”.
With `O=C1CCC(N2C(=O)c3ccccc3C2=O)C(=O)N1` (configuration not stated) the Potency (CP269) was “inactive”, the Potency (CP286) was “inactive” and the Potency (CP291) was “inactive”. For the same compound, the Potency (CP297) was “inactive”, the Potency (CP305) was “inactive” and the Potency (CP315) was “inactive”. The Potency (CP325) was “inactive”, the outcome (CP329) was “inactive” and the Potency (CP335) was “inactive”. For the same compound, the Potency (DFO2036) was “inactive”, the Potency (DIV14) was “inactive” and the Potency (DIV17) was “inactive”. For the same compound, the Potency (DIV30) was “inactive”, the Potency (Dd2) was “inactive” and the Potency (ECU) was “inactive”. For the same compound, the Potency (FAB9) was “inactive”, the Potency (GB4) was “inactive” and the Potency (HB3) was “inactive”. For the same compound, the Potency (ICS) was “inactive” and the Potency (JCK) was “inactive”.
In the case of `Cn1cnc([N+](=O)[O-])c1Sc1ncnc2nc[nH]c12`, the Potency (CP269) is reported as “inactive”, the Potency (CP286) is reported as “inactive” and the Potency (CP291) is reported as “inactive”. For the same compound, the Potency (CP297) was “inactive”, the Potency (CP305) was “inactive” and the Potency (CP315) was “inactive”. For the same compound, the Potency (CP325) was “inactive”, the outcome (CP329) was “inactive” and the Potency (CP335) was “inactive”. The Potency (DFO2036) was “inactive”, the Potency (DIV14) was “inactive” and the Potency (DIV30) was “inactive”. The Potency (Dd2) was “inactive”, the Potency (ECU) was 8.91 µM (active) and the Potency (FAB9) was “inactive”. The Potency (HB3) was “inactive” and the Potency (JCK) was “inactive”.
`CCCCNc1cc(C(=O)O)cc(S(N)(=O)=O)c1Oc1ccccc1` was tested, and the Potency (CP269) was “inactive”, the Potency (CP286) was “inactive” and the Potency (CP291) was “inactive”. The Potency (CP297) was “inactive”, the Potency (CP305) was “inactive” and the Potency (CP315) was “inactive”. For the same compound, the Potency (CP325) was “inactive”, the outcome (CP329) was “inactive” and the Potency (CP335) was “inactive”. The Potency (DFO2036) was “inactive”, the Potency (DIV14) was “inactive” and the Potency (DIV17) was “inactive”. The Potency (DIV30) was “inactive”, the Potency (Dd2) was “inactive” and the Potency (ECU) was “inactive”. For the same compound, the Potency (FAB9) was “inactive”, the Potency (GB4) was “inactive” and the Potency (HB3) was “inactive”. For the same compound, the Potency (ICS) was “inactive” and the Potency (JCK) was “inactive”.
For `CC(C[N+](C)(C)C)OC(N)=O` (configuration not stated), the Potency (CP269) was “inactive”, the Potency (CP286) was “inactive” and the Potency (CP291) was “inactive”. For the same compound, the Potency (CP297) was “inactive”, the Potency (CP305) was “inactive” and the Potency (CP315) was “inactive”. The Potency (CP325) was “inactive”, the outcome (CP329) was “inactive” and the Potency (CP335) was “inactive”. For the same compound, the Potency (DFO2036) was “inactive”, the Potency (DIV14) was “inactive” and the Potency (DIV17) was “inactive”. The Potency (DIV30) was “inactive”, the Potency (Dd2) was “inactive” and the Potency (ECU) was “inactive”. The Potency (FAB9) was “inactive”, the Potency (GB4) was “inactive” and the Potency (HB3) was “inactive”. The Potency (ICS) was “inactive” and the Potency (JCK) was “inactive”.
